From PubChem BioAssay (NCATS)
“And” between values parts separate entries of the source, which are not always exact repeats. Equal entries are not always repeated. Inconclusive results are not listed. Some compounds were tested as several samples or in several runs, with calls that do not always agree. The source made the active and inactive calls. Unless noted, calls follow the shape of the dose curve; as a rule, active = well fitted curve in the direction sought with a large enough effect; inconclusive = small, poorly fitted or top-dose-only effect, or another doubt; inactive = no such curve, though single readings can be large; an effect the other way counts as inactive or inconclusive.

Key:
MKL-2 = test: qHTS assay to identify novel small-molecules to repurpose for Merkel cell carcinoma treatment (AID 1296009); conditions: MCC and control cell lines, CellTiter-Glo viability, 72 h; series mostly up to 46 µM; also: % is scaled to controls: 0 for no effect and ±100 for the full control effect; nearly all actives have a fitted effect of over 60% in size
In short: (§1)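 Cells exposed to NPC (8-point) and MIPE (11-point) compound dilutions for 72 hr at 37 degree celsius; viability read by CellTiter-Glo luminescence, normalized to no-cell and DMSO in-plate controls.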

UISO = test: as above; conditions: MCC and control cell lines, CellTiter-Glo viability, 72 h; series mostly up to 46 µM
In short: as §1

WaGa = test: as above; conditions: MCC and control cell lines, CellTiter-Glo viability, 72 h; series mostly up to 46 µM
In short: as §1

C33A = test: Primary qHTS to identify gynecologic anti-cancer compounds using libraries of approved drugs and bioactive compounds (AID 1345084); conditions: Gynecologic cancer cell panel viability, ATPlite luminescence, 48 h; series mostly up to 57.5 µM; also: % is scaled to controls: 0 for no effect and ±100 for the full control effect; nearly all actives have a fitted effect of over 55% in size
In short: (§2)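 Measured: luminescence after ATPlite addition (15 min, RT). Exposure: 48 h, 37 C, 5% CO2.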

CAOV3 = test: as above; conditions: Gynecologic cancer cell panel viability, ATPlite luminescence, 48 h; series mostly up to 57.5 µM
In short: as §2

CASKI = test: as above; conditions: Gynecologic cancer cell panel viability, ATPlite luminescence, 48 h; series mostly up to 57.5 µM
In short: as §2

Es-2 = test: as above; conditions: Gynecologic cancer cell panel viability, ATPlite luminescence, 48 h; series mostly up to 57.5 µM
In short: as §2

HeLa = test: as above; conditions: Gynecologic cancer cell panel viability, ATPlite luminescence, 48 h; series mostly up to 57.5 µM
In short: as §2

Hek293T = test: as above; conditions: Gynecologic cancer cell panel viability, ATPlite luminescence, 48 h, control line for the selectivity index; series mostly up to 57.5 µM
In short: as §2

JEG-3 = test: as above; conditions: Gynecologic cancer cell panel viability, ATPlite luminescence, 48 h; series mostly up to 57.5 µM
In short: as §2

OV90 = test: as above; conditions: Gynecologic cancer cell panel viability, ATPlite luminescence, 48 h; series mostly up to 57.5 µM
In short: as §2

PA-1 = test: as above; conditions: Gynecologic cancer cell panel viability, ATPlite luminescence, 48 h; series mostly up to 57.5 µM
In short: as §2

SKOV3 = test: as above; conditions: Gynecologic cancer cell panel viability, ATPlite luminescence, 48 h; series mostly up to 57.5 µM
In short: as §2

Tov-21-G = test: as above; conditions: Gynecologic cancer cell panel viability, ATPlite luminescence, 48 h; series mostly up to 57.5 µM
In short: as §2

Tov112D = test: as above; conditions: Gynecologic cancer cell panel viability, ATPlite luminescence, 48 h; series mostly up to 57.5 µM
In short: as §2

[1] = Drug repurposing screens with cells derived from glioblastoma tumor samples (AID 1345199); conditions: GBM patient neurospheres viability, ATP luminescence, 48 h; also: nearly all actives have a fitted effect of over 40% in size; also: potency is read from the fitted curve at half-maximal effect; as to activity, negative = cell killing: % is scaled to controls: 0 for no effect and ±100 for the full control effect
In short: (§3)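 Four patient lines of CD133+ GBM neurospheres were screened at several concentrations; hits were retested in those lines plus three slower-growing GBM lines, using 48-hour treatment and ATP-based viability.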

astro = test: as above; conditions: viability, ATP luminescence, 48 h; series mostly up to 45.9 µM
In short: as §3

[2] = target: Nuclear receptor subfamily 1 group I member 2 (Rattus norvegicus) (UniProt Q9R1A7); test: qHTS assay for small molecule activators of the rat pregnane X receptor (rPXR) signaling pathway (AID 651751; call rule not given here; also: 0% is about no effect); conditions: rPXR reporter cells, luciferase (One-Glo), 24 h
Sequence of Nuclear receptor subfamily 1 group I member 2 (Rattus norvegicus) (Q9R1A7 whole entry, looked up): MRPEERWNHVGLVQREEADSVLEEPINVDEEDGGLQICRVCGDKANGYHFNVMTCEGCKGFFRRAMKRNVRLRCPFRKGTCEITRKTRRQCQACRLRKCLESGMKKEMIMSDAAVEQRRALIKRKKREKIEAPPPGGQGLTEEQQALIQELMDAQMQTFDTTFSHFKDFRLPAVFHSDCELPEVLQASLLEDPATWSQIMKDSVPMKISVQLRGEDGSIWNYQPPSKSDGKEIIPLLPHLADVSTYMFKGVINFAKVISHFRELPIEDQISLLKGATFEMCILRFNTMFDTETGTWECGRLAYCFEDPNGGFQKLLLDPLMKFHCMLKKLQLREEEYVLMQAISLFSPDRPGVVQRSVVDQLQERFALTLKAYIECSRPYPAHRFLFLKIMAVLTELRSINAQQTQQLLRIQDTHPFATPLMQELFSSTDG

[3] = qHTS assay for small molecule activators of the human pregnane X receptor (PXR) signaling pathway (AID 720659; call rule not given here; also: 0% is about no effect)
[4] = at 45.9 µM (top of the series), tumour line B
[5] = at 45.9 µM (top of the series), tumour line D
[6] = at 91.6 µM (top of the series), tumour line B
[7] = at 91.6 µM (top of the series), tumour line D
[8] = at 46 µM (top of the series), tumour line A

O=C1c2ccccc2C(=O)c2ccccc21
inactive: Potency (MKL-2) | Potency (UISO) | Potency (WaGa) | Potency (C33A) | outcome (CAOV3) | outcome (CASKI) | Potency (Es-2) | Potency (HeLa) | outcome (Hek293T) | outcome (JEG-3) | Potency (OV90) | Potency (PA-1) | outcome (SKOV3) | Potency (Tov-21-G) | Potency (Tov112D) | activity, negative = cell killing [1, 4] 4.04% | activity, negative = cell killing [1, 5] -17.8% | Potency (astro) | max response [2] 4.64%

C=CCC1([C@H](C)CCC)C(=O)NC(=O)NC1=O
inactive: Potency (MKL-2) | Potency (UISO) | Potency (WaGa) | Potency (C33A) | outcome (CAOV3) | outcome (CASKI) | Potency (Es-2) | Potency (HeLa) | outcome (Hek293T) | outcome (JEG-3) | Potency (OV90) | Potency (PA-1) | outcome (SKOV3) | Potency (Tov-21-G) | Potency (Tov112D) | activity, negative = cell killing [1, 6] -8.55% | activity, negative = cell killing [1, 7] -0.262% | Potency (astro)

CCCCCCC(=O)CCCCCC/C=C/C[C@@H](O)[C@H](O)[C@@](N)(CO)C(=O)O
inactive: Potency (MKL-2) | Potency (UISO) | Potency (WaGa) | Potency (C33A) | outcome (CAOV3) | outcome (CASKI) | Potency (Es-2) | Potency (HeLa) | outcome (Hek293T) | outcome (JEG-3) | Potency (OV90) | Potency (PA-1) | outcome (SKOV3) | Potency (Tov-21-G) | Potency (Tov112D) | activity, negative = cell killing [1, 4] -13.1% and -22.4% | activity, negative = cell killing [1, 5] -26.9% and -22.9% | Potency (astro)
active: Potency ([1]; tumour line A) 35.5 µM

CN(C)CCc1c[nH]c2cccc(OP(=O)(O)O)c12
inactive: Potency (MKL-2) | Potency (UISO) | Potency (WaGa) | Potency (C33A) | outcome (CAOV3) | outcome (CASKI) | Potency (Es-2) | Potency (HeLa) | outcome (Hek293T) | outcome (JEG-3) | Potency (OV90) | Potency (PA-1) | outcome (SKOV3) | Potency (Tov-21-G) | Potency (Tov112D) | activity, negative = cell killing ([1]; at 91.6 µM (top of the series), tumour line A) -30.1% | activity, negative = cell killing [1, 6] -11.6% | activity, negative = cell killing [1, 7] -12.3% | Potency (astro)

C[C@H](N)C(=O)c1ccccc1
inactive: Potency (MKL-2) | Potency (UISO) | Potency (WaGa) | Potency (C33A) | outcome (CAOV3) | outcome (CASKI) | Potency (Es-2) | outcome (Hek293T) | outcome (JEG-3) | Potency (PA-1) | outcome (SKOV3) | Potency (Tov-21-G) | Potency (Tov112D) | activity, negative = cell killing [1, 4] -11.6% | activity, negative = cell killing [1, 5] -9.76% | activity, negative = cell killing ([1]; at 108 µM (top of the series), tumour line B) -16.2% | activity, negative = cell killing ([1]; at 108 µM (top of the series), tumour line D) -20.3% | Potency (astro)

NC1=NC(=O)C(c2ccccc2)O1 (centres undefined)
inactive: Potency (MKL-2) | Potency (UISO) | Potency (WaGa) | Potency (C33A) | outcome (CAOV3) | outcome (CASKI) | Potency (Es-2) | Potency (HeLa) | outcome (Hek293T) | outcome (JEG-3) | Potency (OV90) | Potency (PA-1) | outcome (SKOV3) | Potency (Tov-21-G) | Potency (Tov112D) | activity, negative = cell killing [1, 4] -0.343% | activity, negative = cell killing [1, 5] -7.44% | activity, negative = cell killing [1, 8] -19.1% | Potency (astro)

CN1C(=O)COc2c(C(=O)NC3CN4CCC3CC4)cc(Cl)cc21 (centres undefined)
active: Potency ([1]; tumour line A) 22.4 µM
inactive: Potency (MKL-2) | Potency (UISO) | Potency (WaGa) | Potency (C33A) | outcome (CAOV3) | outcome (CASKI) | Potency (Es-2) | Potency (HeLa) | outcome (Hek293T) | outcome (JEG-3) | Potency (OV90) | Potency (PA-1) | outcome (SKOV3) | Potency (Tov-21-G) | Potency (Tov112D) | Potency (astro)

CCCN(CCC)C(=O)Cc1c(-c2ccc(Cl)cc2)nc2ccc(Cl)cn12
active: Potency ([1]; tumour line A) 10 µM
inactive: Potency (MKL-2) | Potency (UISO) | Potency (WaGa) | Potency (C33A) | outcome (CAOV3) | outcome (CASKI) | Potency (Es-2) | Potency (HeLa) | outcome (Hek293T) | outcome (JEG-3) | outcome (SKOV3) | Potency (Tov-21-G) | Potency (Tov112D) | activity, negative = cell killing [1, 4] -4.08%

O=[N+]([O-])O[C@H]1CO[C@H]2[C@@H]1OC[C@H]2O[N+](=O)[O-]
inactive: Potency (MKL-2) | Potency (UISO) | Potency (WaGa) | Potency (C33A) | outcome (CASKI) | Potency (Es-2) | Potency (HeLa) | outcome (Hek293T) | outcome (JEG-3) | Potency (OV90) | Potency (PA-1) | outcome (SKOV3) | Potency (Tov-21-G) | Potency (Tov112D) | activity, negative = cell killing [1, 4] -6.92% | activity, negative = cell killing [1, 5] 3.62% | activity, negative = cell killing [1, 8] -13.3%

C#C[C@]1(O)CC[C@H]2[C@@H]3CCC4=CC(=O)CC[C@]4(C)[C@H]3CC[C@@]21C
inactive: Potency (MKL-2) | Potency (UISO) | Potency (WaGa) | Potency (C33A) | outcome (CAOV3) | outcome (CASKI) | Potency (Es-2) | Potency (HeLa) | outcome (Hek293T) | outcome (JEG-3) | Potency (OV90) | Potency (PA-1) | outcome (SKOV3) | Potency (Tov-21-G) | Potency (Tov112D) | activity, negative = cell killing [1, 4] -23.4% and -19.6% | activity, negative = cell killing [1, 5] -13.1% and -15.3% | activity, negative = cell killing [1, 8] -19.9% | Potency (astro)

CC(C)(N)Cc1ccccc1Cl
inactive: Potency (MKL-2) | Potency (UISO) | Potency (WaGa) | Potency (C33A) | outcome (CASKI) | Potency (Es-2) | Potency (HeLa) | outcome (Hek293T) | outcome (JEG-3) | Potency (OV90) | Potency (PA-1) | outcome (SKOV3) | Potency (Tov-21-G) | Potency (Tov112D)

NC(=O)c1cc([N+](=O)[O-])cc([N+](=O)[O-])c1
inactive: Potency (MKL-2) | Potency (UISO) | Potency (WaGa) | Potency (C33A) | outcome (CAOV3) | outcome (CASKI) | Potency (Es-2) | Potency (HeLa) | outcome (Hek293T) | Potency (OV90) | Potency (PA-1) | outcome (SKOV3) | Potency (Tov-21-G) | Potency (Tov112D) | activity, negative = cell killing [1, 4] -14% | activity, negative = cell killing [1, 5] -22.7% | Potency (astro)

CCN[C@@H](C)Cc1cccc(C(F)(F)F)c1
inactive: Potency (MKL-2) | Potency (UISO) | Potency (WaGa) | Potency (C33A) | outcome (CAOV3) | outcome (CASKI) | Potency (Es-2) | Potency (HeLa) | outcome (Hek293T) | outcome (JEG-3) | Potency (OV90) | Potency (PA-1) | outcome (SKOV3) | Potency (Tov-21-G) | Potency (Tov112D) | activity, negative = cell killing [1, 6] 2.77% | activity, negative = cell killing [1, 7] -1.09% | Potency (astro)

Oc1ccc(Cl)cc1
inactive: Potency (MKL-2) | Potency (UISO) | Potency (WaGa) | Potency (C33A) | outcome (CAOV3) | outcome (CASKI) | Potency (Es-2) | Potency (HeLa) | outcome (Hek293T) | outcome (JEG-3) | Potency (OV90) | Potency (PA-1) | Potency (Tov-21-G) | Potency (Tov112D) | activity, negative = cell killing [1, 4] -7.37% | activity, negative = cell killing [1, 5] -24.9% | activity, negative = cell killing [1, 8] -26.5% | Potency (astro) | max response [2] 5.25% | outcome [3]
